Source: PubChem BioAssay AID651599 (National Center for Advancing Translational Sciences (NCATS), 2012)
Inconclusive results are not listed. Where a call stands in place of a potency, no number is given. Active and inactive are the calls of the source. The call rests on the fitted dose curve; in most records, active means well fitted inhibition curve with a large enough effect; inconclusive means small, poorly fitted or top-dose-only effect; inactive means no such curve, though single readings can be large or run the other way.

Target: Tumor susceptibility gene 101 protein (Homo sapiens) (UniProt Q99816)
Assay: qHTS Assay for Iinhibitors of HIV-1 Budding by Blocking the Interaction of PTAP/TSG101: Hit Validation in TR assay
Procedure, shortened: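 Texas Red-PTAP peptide (50 nM) binding to Tsg101 binding domain (10 uM), both final, in pH 7.5 HEPES buffer, read as polarization after 20 min at room temperature; compounds pinned before peptide addition.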
Potency means the concentration at half of the fitted maximal effect.

Tumor susceptibility gene 101 protein (Homo sapiens), sequence (Q99816 whole entry, looked up): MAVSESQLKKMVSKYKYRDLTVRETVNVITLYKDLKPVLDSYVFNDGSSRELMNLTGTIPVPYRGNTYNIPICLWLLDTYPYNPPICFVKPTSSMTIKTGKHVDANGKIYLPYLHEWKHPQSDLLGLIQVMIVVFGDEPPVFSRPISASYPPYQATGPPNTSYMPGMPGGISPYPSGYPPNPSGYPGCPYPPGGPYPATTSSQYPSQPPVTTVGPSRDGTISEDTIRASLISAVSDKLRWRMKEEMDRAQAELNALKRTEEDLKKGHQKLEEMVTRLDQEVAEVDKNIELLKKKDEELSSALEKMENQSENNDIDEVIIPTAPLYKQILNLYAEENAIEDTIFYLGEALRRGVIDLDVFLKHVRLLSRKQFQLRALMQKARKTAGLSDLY

Structure (SMILES) | Potency
Nc1c(C(=O)O)sc2nc(-c3ccccc3)cc(-c3ccc(Cl)cc3)c12 | inactive
C=CCn1c(=O)[nH]c2nc3cc(N=CN(C)C)c(C)cc3nc2c1=O | 18.3 µM (active)
Cc1cc(=O)oc2ccc(OC(=O)CN3C(=O)c4cccc([N+](=O)[O-])c4C3=O)cc12 | inactive
Cc1cc(-c2cccs2)c2c(N)c(C(=O)c3ccc4c(c3)OCO4)sc2n1 | inactive
Clc1ccc(C2=CC(c3ccco3)n3ncnc3N2)cc1 (stereo not drawn) | inactive
O=C(Nc1nc2c(s1)CN(Cc1ccccc1)CC2)c1cccc(S(=O)(=O)N2CCc3ccccc32)c1 | inactive
Cc1ccc(N2C(=O)C3C(C(=O)c4ccccc4)=NN(c4ccccc4)C3C2=O)cc1 (stereo not drawn) | inactive
CCC(=O)Oc1ccc2c(c1)O/C(=C\c1ccco1)C2=O | inactive
Cn1cc(/C=C2\SC(=S)N(NC(=O)c3ccccc3)C2=O)c2ccccc21 | inactive
Nc1ccc2c3c(cccc13)C(=O)N(c1ccccc1)C2=O | inactive
CCCN1C(=O)/C(=C/C=C2\N(CC)c3ccccc3C2(C)C)SC1=S | inactive
Cc1ccc(N2C3=C(C(=O)CC(C)(C)C3)C(c3cn(C)nc3C)C3=C2CC(C)(C)CC3=O)cc1 | inactive
O=C(NC1CCCC1)c1cccc2c1C(=O)c1ccc(N3CCCCC3)cc1S2(=O)=O | inactive
CC(=O)Nc1ccc(N=Cc2c(O)ccc3ccccc23)cc1 | inactive
O=C(NCCc1ccc(F)cc1)c1cccc2c1C(=O)c1ccc(N3CCC(Cc4ccccc4)CC3)cc1S2(=O)=O | inactive
CC(=O)c1ccc2c(c1)c(C#N)c1ccccc1[n+]2[O-] | inactive
C/C(N)=C(/C#N)C(=O)CSc1ncnc2ccccc12 | inactive
CC1CCN(Cc2c(O)ccc3c2O/C(=C\c2ccco2)C3=O)CC1 | inactive
CN(C)c1ccc(/C=C(\C#N)C(=O)Nc2nc3c(s2)CCN(Cc2ccccc2)C3)cc1 | inactive
O=C(NCc1cc(C(F)(F)F)ccc1Cl)c1cccc2c1C(=O)c1ccc(N3CCC(Cc4ccccc4)CC3)cc1S2(=O)=O | inactive
CCN(CC)S(=O)(=O)c1ccc(C(=O)/C=C/c2ccc(-c3ccc([N+](=O)[O-])cc3)o2)cc1 | inactive
O=C(O)c1ccccc1-c1ccc(/C=C/c2cc(C(F)(F)F)[nH]c(=O)n2)o1 | inactive
CCN1CC=C2C(C#N)=C(N)C(C#N)(C#N)C(CCc3ccccc3)C2C1 (stereo not drawn) | 11.6 µM (active)
C[C@H](O)C(=O)C1=Nc2c(nc(N)[nH]c2=O)NC1 | inactive
C=CCOc1ccc(C2OC34CCCCC3C(C#N)(C#N)C2(C#N)C(=N)O4)cc1 (stereo not drawn) | inactive
CCOC(=O)c1cc2n(c1/N=C/N(C)C)-c1ccccc1C2=O | inactive

Structure (SMILES) | Potency
O=C(NCc1ccccc1Br)c1cccc2c1C(=O)c1ccc(N3CCC(Cc4ccccc4)CC3)cc1S2(=O)=O | inactive
COc1ccc(OC)c(/C=c2\sc3nc(-c4cccs4)nn3c2=O)c1 | inactive
N=c1c(S(=O)(=O)c2ccc(Br)cc2)cc2c(=O)n3ccccc3nc2n1Cc1ccccc1 | inactive
Cn1c(=O)c(Nc2ccc(Cl)cc2)c2c3c(cccc31)C(=O)c1ccccc1-2 | inactive
C=CCn1c(=N)c(S(=O)(=O)c2ccc(C)c(C)c2)cc2c(=O)n3ccccc3nc21 | inactive
Cc1ccc(OC(=O)c2ccc3nc(C)sc3c2)cc1 | inactive
CCOc1ccc(Cn2c3ccc(OC)cc3c3nc4ccccc4nc32)cc1 | inactive
O=C1/C(=C/c2ccco2)Oc2c1ccc(O)c2CN1CCCCC1 | inactive
O=C(CCN1C(=O)/C(=C/c2ccco2)SC1=S)Nc1ccc(O)cc1C(=O)O | inactive
COc1ccccc1NC(=O)/C(C#N)=C/c1cc([N+](=O)[O-])ccc1N1CCCC1 | inactive
CCCCCCCCOc1ccc(C2OC34CCCCC3C(C#N)(C#N)C2(C#N)C(=N)O4)cc1 (stereo not drawn) | inactive
COc1ccc(OC)c2cc3ccccc3cc12 | inactive
CCCN1CCCc2cc(CN)ccc21 | inactive
COc1cccc2c1C(=O)c1c(O)c3c(c(O)c1C2=O)C[C@](O)(C(C)=O)C[C@H]3O[C@@H]1C[C@@H](N)[C@@H](O)[C@@H](C)O1 | inactive
Nc1ccc2c(c1)C/C(=C/c1ccco1)C2=O | inactive
N#CC(C#N)=C1C=C2C=C(N3CCCCC3)CCC2CC1 (stereo not drawn) | inactive
CN(C)c1ccc(/C=C2\SC(=O)N(CC(O)Cn3c4ccccc4c4ccccc43)C2=O)cc1 (stereo not drawn) | inactive
CCCNc1c(F)c(F)c2c(C)c3ccccc3nc2c1F | inactive
CCN(CC)C(=O)c1sc2nc(-c3cccs3)cc(-c3cccs3)c2c1N | inactive
Cc1cc(Br)ccc1NC(=O)c1sc2nc3n(c(=O)c2c1C)CCCC3 | inactive
CSc1c(C#N)c(N)nc2sc(C(=O)c3ccc(Cl)c(Cl)c3)c(N)c12 | inactive
O=Cc1ccc2noc(-c3ccc(F)cc3)c2c1 | inactive
CN1CCC2(CC1)C1CN(C)CC=C1C(C#N)=C(N)C2(C#N)C#N (stereo not drawn) | inactive
Oc1oc(-c2ccccc2)nc1C=Nc1cccc2ccccc12 | inactive
O=C(NCc1cccc(C(F)(F)F)c1)c1cccc2c1C(=O)c1ccc(N3CCC(Cc4ccccc4)CC3)cc1S2(=O)=O | inactive
CCc1cc(C(=O)Nc2ccc(OC)nc2)sc1C | inactive

Structure (SMILES) | Potency
N#C/C(=C\C=C\c1ccccc1)c1nc(-c2ccc3c(c2)OCO3)cs1 | inactive
Nc1ccc2c3c(cccc13)-c1ccccc1-2 | inactive
c1ccc(-c2cnn3c(-c4ccccc4)c(-c4ccccc4)nc3n2)cc1 | inactive
Nc1ccc2nc3c(=O)[nH]c(=S)[nH]c3nc2c1 | inactive
COc1ccc(OC)c2c1C(=O)c1ccccc1C2=O | inactive
CCCCNC(=O)C(C#N)c1nc2ccccc2nc1N1CCN(Cc2ccc3c(c2)OCO3)CC1 (stereo not drawn) | inactive
CC1CC=C2C(C#N)=C(N)C(C#N)(C#N)C(c3cccs3)C2C1 (stereo not drawn) | inactive
COc1ccc(CCn2c(=N)c(S(=O)(=O)c3ccc(Cl)cc3)cc3c(=O)n4ccccc4nc32)cc1 | inactive
O=C1CCN2C=Nc3cccc4ccc1c2c34 | inactive
Cn1c2ccc(F)cc2c2nc3ccccc3nc21 | inactive
O=C1Nc2ccccc2/C1=C/c1cnc(-c2ccccc2)[nH]1 | inactive
N#CC(C(=O)NCc1ccccc1)c1nc2ccccc2nc1N1CCCC1 (stereo not drawn) | inactive
CCN(CC)C(=O)[C@H]1CC(CC(=O)NCc2cccc(C(F)(F)F)c2)C(=O)N2CCc3c([nH]c4ccc(OC)cc34)[C@]12C (stereo partly drawn) | inactive
CN1CCc2c(sc3c2C(=O)NC(c2ccco2)N3)C1 (stereo not drawn) | inactive
O=c1[nH]c2c(s1)C=Nc1ccccc1N2 | inactive
COc1ccc(C(=O)c2sc3nc(C)cc(-c4cccs4)c3c2N)cc1OC | inactive
COc1ccc2nc3ccccc3[n+]([O-])c2c1 | inactive
Cc1cccc2cc(/C=C3\N=C(c4ccccc4)OC3=O)c(N3CCOCC3)nc12 | inactive
CCCCOC(=O)c1ccc(NC(=O)/C(C#N)=C/c2ccc(-c3ccccc3)o2)cc1 | inactive
O=C1c2ccccc2C(=O)c2c1ccc(O)c2O | inactive
CCNc1ccc2noc3c2c1C(=O)c1ccccc1-3 | inactive
COc1ccc(-c2cc(C(=O)N3CC(C)CC(C)C3)c3ccccc3n2)cc1OC (stereo not drawn) | inactive
Cc1cccc(N2C(=O)c3cccc4c(N(C)CCO)ccc(c34)C2=O)c1 | inactive
CN(C)c1ccc(N=Cc2nc(-c3ccccc3)oc2O)cc1 | inactive
CC(=O)n1c(C=Nc2ccc(Cl)cc2)c(O)c2ccccc21 | inactive
Cc1cc[n+](-c2[nH]c(=O)sc2/C=N/NC([S-])=Nc2ccccc2)cc1 | inactive

Structure (SMILES) | Potency
CCOc1ccc(NC(=O)c2ccc3c(c2)CCN3S(C)(=O)=O)cc1 | inactive
CC1CC(C)CN(C(=O)c2ccc3c(c2NCCO)C(=O)c2ccccc2C3=O)C1 (stereo not drawn) | inactive
Cc1ccc(C2C3CN(C(C)C)CC=C3C(C#N)=C(N)C2(C#N)C#N)cc1 (stereo not drawn) | inactive
CCN(CC)c1ccc2cc(NC(=O)CCC(=O)O)c(=O)oc2c1 | inactive
CCOC(=O)Cn1c(=NC(=O)c2ccc([N+](=O)[O-])s2)sc2ccccc21 | inactive
CCN1C(=O)c2cccc3c(N)ccc(c23)C1=O | inactive
CCCCC(=O)NC1=NC(=O)C(C)(C)S1 | inactive
COc1ccc2nc(N3CCCC3)c(C#N)cc2c1 | inactive
Cc1ccccc1C1CC(=O)Oc2cc(O)ccc21 (stereo not drawn) | inactive
O=c1oc2c(CN3CCCCC3)c(O)ccc2cc1-c1nc2ccccc2[nH]1 | inactive
CC(C)(C)c1cc[n+](-c2[nH]c(=O)sc2/C=N/NC(=O)c2ccccc2[O-])cc1 | inactive
Cc1cccc(NC(=S)NCCC(c2ccccc2)c2ccccc2)c1 | inactive
O=C1/C(=C\c2ccc(-c3ccccc3Cl)o2)SC(=S)N1CC1CCCO1 (stereo not drawn) | inactive
CS(=O)(=O)Nc1nc2n(n1)C(c1ccccc1)C=C(c1ccc(Br)cc1)N2 (stereo not drawn) | inactive
CSc1ccc(C2C(C(=O)c3ccco3)=C(O)C(=O)N2c2nnc(SC)s2)cc1 (stereo not drawn) | inactive
Cc1cc(C)n2nc3nc4c(cc3c2n1)CCCC4 | inactive
COc1cc(-c2cc(-c3ccc(N)cc3)[nH]c(=O)c2C#N)cc(OC)c1OC | inactive
O=C1c2cccc3c(O)ccc(c23)C(=O)N1Cc1ccco1 | inactive
COc1ccc(OC)c(NC(=O)CCN2CC(C)CC(C)C2)c1 (stereo not drawn) | inactive
CC1(C)CC(=O)C2=C(C1)OC(N)=C(C#N)[C@@H]2c1ccccc1[N+](=O)[O-] | inactive
CC(C)c1nnc(N2C(=O)C(O)=C(C(=O)c3cccs3)C2c2ccccc2)s1 (stereo not drawn) | inactive
COc1ccc(NC(=O)c2nc(-c3ccc(C)cc3)n3c2CCCCC3)cc1 | inactive
Cc1ccc2c(c1)c1nc3ccccc3nc1n2C | inactive
N=C1CCC(=N)c2c1c(O)c1ccccc1c2O | inactive
O=[N+]([O-])c1ccc(-c2ccc(/C=N/Nc3nc(N4CCCC4)nc(N4CCCC4)n3)o2)cc1 | inactive
